Data: the supplement of paper PMC6992640
± gives the standard deviation of the averaged measurements.

Columns and labels:
Assay in all cases: cell viability (% of vehicle); higher = less cytotoxic
Conditions in all cases: 10 µM; 72 h
HCI01 = system: HCI01 (cells of a triple-negative basal-like breast cancer xenograft)
HCI03 = system: HCI03 (cells of an ER-positive luminal breast cancer xenograft)
HCI09 = system: HCI09 (cells of a triple-negative luminal androgen receptor type breast cancer xenograft)
HCI11 = system: HCI11 (cells of an ER-positive luminal breast cancer xenograft)
HCI13 = system: HCI13 (cells of an ER-positive luminal breast cancer xenograft)
HCI16 = system: HCI16 (cells of a triple-negative basal-like breast cancer xenograft)
UCD52 = system: UCD52 (cells of a triple-negative basal-like breast cancer xenograft)
WHIM2 = system: WHIM2 (cells of a triple-negative basal-like breast cancer xenograft)
WHIM30 = system: WHIM30 (cells of a triple-negative basal-like breast cancer xenograft)
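Note: PDX cells carrying CMV promoter-driven luciferase, viability read as total photon flux per second by IVIS imaging following D-luciferin, vehicle control 0.1% DMSO.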

Q: How did the cell viability (HCI01) turn out when `CC(C)OC(=O)C(C(=O)OC(C)C)=C1SC=CS1` [Malotilate] was run?
A: 108 ± 12

Q: What about the cell viability (HCI03) of the same compound?
A: 84.3

Q: And the cell viability (HCI09)?
A: 90.2 ± 13

Q: And the cell viability (HCI11)?
A: 90.9

Q: What about the cell viability (HCI13) of the same compound?
A: 89.8 ± 3.1

Q: What about the cell viability (HCI16) of the same compound?
A: 75.5

Q: And the cell viability (UCD52)?
A: 89.5 ± 2.4

Q: What about the cell viability (WHIM2) of the same compound?
A: 75.6 ± 17

Q: What about the cell viability (WHIM30) of the same compound?
A: 97.9 ± 4

Q: For `COc1c(N2CC3CCCNC3C2)c(F)cc2c(=O)c(C(=O)O)cn(C3CC3)c12.Cl` (stereo not given) [Moxifloxacin HCl], which cell viability (HCI01) is on record?
A: 132 ± 5.7

Q: What about the cell viability (HCI03) of the same compound?
A: 124

Q: What about the cell viability (HCI09) of the same compound?
A: 97.1 ± 3.3

Q: And the cell viability (HCI11)?
A: 120

Q: And the cell viability (HCI13)?
A: 113 ± 14

Q: What about the cell viability (HCI16) of the same compound?
A: 114

Q: What about the cell viability (UCD52) of the same compound?
A: 133 ± 11

Q: What about the cell viability (WHIM2) of the same compound?
A: 92.3 ± 8.9

Q: What about the cell viability (WHIM30) of the same compound?
A: 134 ± 16

Q: What does the source list for `CNC(=O)CN(CCN(CCN(CC(=O)[O-])CC(=O)NC)CC(=O)[O-])CC(=O)[O-].O.[Gd+3]` [Gadodiamide]?
A: cell viability (HCI01): 99.5 ± 27; cell viability (HCI03): 111; cell viability (HCI09): 99 ± 15; cell viability (HCI11): 90.1; cell viability (HCI13): 83.6 ± 8.9; cell viability (HCI16): 112; cell viability (UCD52): 104 ± 7.4; cell viability (WHIM2): 92.5 ± 29; cell viability (WHIM30): 94.5 ± 5.2

Q: With `CC(C)C1C(=O)NC(CCCN=C(N)N)C(=O)NCC(=O)NC(CC(=O)O)C(=O)NC(Cc2ccccc2)C(=O)N1C` (stereo not given) [Cilengitide] as the compound, how does the cell viability (HCI01) read?
A: 114 ± 9.1

Q: What about the cell viability (HCI03) of the same compound?
A: 76.7

Q: What about the cell viability (HCI09) of the same compound?
A: 125 ± 49

Q: What about the cell viability (HCI11) of the same compound?
A: 97.4

Q: What about the cell viability (HCI13) of the same compound?
A: 124 ± 12

Q: What about the cell viability (HCI16) of the same compound?
A: 91

Q: What about the cell viability (UCD52) of the same compound?
A: 84.4 ± 5.5

Q: What about the cell viability (WHIM2) of the same compound?
A: 94.1 ± 6.8

Q: And the cell viability (WHIM30)?
A: 143 ± 14

Q: What does the source list for `CCCC(=O)[O-].[Na+]` [Sodium butyrate]?
A: cell viability (HCI01): 99.3 ± 20; cell viability (HCI03): 85.5; cell viability (HCI09): 89.8 ± 3.3; cell viability (HCI11): 92.5; cell viability (HCI13): 47.1 ± 5.4; cell viability (HCI16): 91.9; cell viability (UCD52): 73.7 ± 6.9; cell viability (WHIM2): 83.5 ± 18; cell viability (WHIM30): 119 ± 11

Q: For `Cl.NC(N)=NC(=O)c1nc(Cl)c(N)nc1N.O.O` [Amiloride HCl dihydrate], which cell viability (HCI01) is on record?
A: 99.2 ± 7.3

Q: What about the cell viability (HCI03) of the same compound?
A: 102

Q: What about the cell viability (HCI09) of the same compound?
A: 121 ± 1.5

Q: And the cell viability (HCI11)?
A: 89.4

Q: And the cell viability (HCI13)?
A: 102 ± 8.4

Q: And the cell viability (HCI16)?
A: 115

Q: What about the cell viability (UCD52) of the same compound?
A: 96.35 ± 0.8

Q: And the cell viability (WHIM2)?
A: 86 ± 16

Q: And the cell viability (WHIM30)?
A: 114 ± 8.2

Q: Which results are given for `CCOc1cc(N)c(Cl)cc1C(=O)NCC1CN(Cc2ccc(F)cc2)CCO1.O=C(O)CC(O)(CC(=O)O)C(=O)O` (stereo not given) [Mosapride Citrate]?
A: cell viability (HCI01): 138 ± 14; cell viability (HCI03): 110; cell viability (HCI09): 83.1 ± 9.6; cell viability (HCI11): 116; cell viability (HCI13): 103 ± 23; cell viability (HCI16): 118; cell viability (UCD52): 106 ± 2.8; cell viability (WHIM2): 82.6 ± 16; cell viability (WHIM30): 136 ± 5.5

Q: Which cell viability (HCI01) does the source give for `CCCC(CCC)C(=O)O.CCCC(CCC)C(=O)[O-].[Na+]` [Divalproex Sodium] here?
A: 112 ± 1.5

Q: What about the cell viability (HCI03) of the same compound?
A: 116

Q: And the cell viability (HCI09)?
A: 96.4 ± 23

Q: What about the cell viability (HCI11) of the same compound?
A: 111

Q: What about the cell viability (HCI13) of the same compound?
A: 114 ± 41

Q: And the cell viability (HCI16)?
A: 94.5

Q: What about the cell viability (UCD52) of the same compound?
A: 86.1 ± 2.9

Q: And the cell viability (WHIM2)?
A: 80.1 ± 16

Q: And the cell viability (WHIM30)?
A: 90.4 ± 14

Q: For `CC1(C)OC2COC3(COS(N)(=O)=O)OC(C)(C)OC3C2O1` (stereo not given) [Topiramate], which cell viability (HCI01) is on record?
A: 103 ± 19

Q: What about the cell viability (HCI03) of the same compound?
A: 128

Q: And the cell viability (HCI09)?
A: 95.2 ± 20

Q: What about the cell viability (HCI11) of the same compound?
A: 138

Q: And the cell viability (HCI13)?
A: 133 ± 1.9

Q: What about the cell viability (HCI16) of the same compound?
A: 115

Q: And the cell viability (UCD52)?
A: 78.8 ± 6.2

Q: What about the cell viability (WHIM2) of the same compound?
A: 105 ± 16

Q: And the cell viability (WHIM30)?
A: 110 ± 5.4

Q: Which results are given for `Cc1cccc(Nc2ccncc2S(=O)(=O)NC(=O)NC(C)C)c1` [Torsemide]?
A: cell viability (HCI01): 84.3 ± 43; cell viability (HCI03): 140; cell viability (HCI09): 95.4 ± 16; cell viability (HCI11): 93.5; cell viability (HCI13): 120 ± 21; cell viability (HCI16): 127; cell viability (UCD52): 106 ± 1.8; cell viability (WHIM2): 106 ± 1.5; cell viability (WHIM30): 171 ± 13

Q: `Cc1ccc(NC(=O)C2(c3ccc4c(c3)OC(F)(F)O4)CC2)nc1-c1cccc(C(=O)O)c1` was tested. Which cell viability (HCI01) did it give?
A: 104 ± 31

Q: What about the cell viability (HCI03) of the same compound?
A: 89.5

Q: What about the cell viability (HCI09) of the same compound?
A: 78.15 ± 0.74

Q: What about the cell viability (HCI11) of the same compound?
A: 101

Q: What about the cell viability (HCI13) of the same compound?
A: 66 ± 2.5

Q: And the cell viability (HCI16)?
A: 103

Q: And the cell viability (UCD52)?
A: 86.82 ± 0.29

Q: What about the cell viability (WHIM2) of the same compound?
A: 92.4 ± 28

Q: And the cell viability (WHIM30)?
A: 157 ± 13

Q: What does the source list for `NCCCCCC(=O)O` [(6-)ε-Aminocaproic acid]?
A: cell viability (HCI01): 67.8 ± 37; cell viability (HCI03): 136; cell viability (HCI09): 90 ± 16; cell viability (HCI11): 79.6; cell viability (HCI13): 104 ± 5; cell viability (HCI16): 101; cell viability (UCD52): 77.2 ± 5.2; cell viability (WHIM2): 101 ± 24; cell viability (WHIM30): 155 ± 23

Q: With `Cl.O=C(Nc1ccccc1)OCC(CN1CCCCC1)OC(=O)Nc1ccccc1` (stereo not given) [Diperodon HCl] as the compound, how does the cell viability (HCI01) read?
A: 99 ± 2.1

Q: What about the cell viability (HCI03) of the same compound?
A: 124

Q: And the cell viability (HCI09)?
A: 97.9 ± 2.3

Q: And the cell viability (HCI11)?
A: 119

Q: And the cell viability (HCI13)?
A: 162 ± 49

Q: And the cell viability (HCI16)?
A: 138

Q: What about the cell viability (UCD52) of the same compound?
A: 84.2 ± 13

Q: What about the cell viability (WHIM2) of the same compound?
A: 94.3 ± 20

Q: What about the cell viability (WHIM30) of the same compound?
A: 167 ± 16

Q: For `COC(=O)Nc1nc2cc(C(=O)c3ccccc3)ccc2[nH]1` [Mebendazole], which cell viability (HCI01) is on record?
A: 134 ± 45

Q: What about the cell viability (HCI03) of the same compound?
A: 110

Q: And the cell viability (HCI09)?
A: 119 ± 45

Q: What about the cell viability (HCI11) of the same compound?
A: 68.6

Q: And the cell viability (HCI13)?
A: 88.9 ± 15

Q: And the cell viability (HCI16)?
A: 177

Q: And the cell viability (UCD52)?
A: 103.3 ± 0.22

Q: And the cell viability (WHIM2)?
A: 92.6 ± 18

Q: And the cell viability (WHIM30)?
A: 110.3 ± 0.28

Q: What does the source list for `COc1c2occc2cc2ccc(=O)oc12` [8-Methoxypsoralen]?
A: cell viability (HCI01): 116 ± 17; cell viability (HCI03): 147; cell viability (HCI09): 99.5 ± 6.5; cell viability (HCI11): 104; cell viability (HCI13): 121 ± 13; cell viability (HCI16): 122; cell viability (UCD52): 106.6 ± 0.24; cell viability (WHIM2): 101 ± 17; cell viability (WHIM30): 97.9 ± 1.8

Q: Which results are given for `CCCCC(=O)N(Cc1ccc(-c2ccccc2-c2nnn[nH]2)cc1)[C@H](C(=O)O)C(C)C.CCOC(=O)[C@H](C)C[C@@H](Cc1ccc(-c2ccccc2)cc1)NC(=O)CCC(=O)O`?
A: cell viability (HCI01): 98.1 ± 17; cell viability (HCI03): 141; cell viability (HCI09): 95.6 ± 18; cell viability (HCI11): 92.9; cell viability (HCI13): 87.9 ± 5.7; cell viability (HCI16): 112; cell viability (UCD52): 95.1 ± 8.6; cell viability (WHIM2): 93.4 ± 8.2; cell viability (WHIM30): 131 ± 11

Q: How did the cell viability (HCI01) turn out when `CCC(C)n1ncn(-c2ccc(N3CCN(c4ccc(OCC5COC(Cn6cncn6)(c6ccc(Cl)cc6Cl)O5)cc4)CC3)cc2)c1=O` (stereo not given) [Itraconazole] was run?
A: 93.5 ± 38

Q: What about the cell viability (HCI03) of the same compound?
A: 81.2

Q: What about the cell viability (HCI09) of the same compound?
A: 56.7 ± 1.2

Q: What about the cell viability (HCI11) of the same compound?
A: 78.5

Q: What about the cell viability (HCI13) of the same compound?
A: 84.3 ± 4.1

Q: What about the cell viability (HCI16) of the same compound?
A: 129

Q: And the cell viability (UCD52)?
A: 68.6 ± 12

Q: And the cell viability (WHIM2)?
A: 131 ± 17

Q: What about the cell viability (WHIM30) of the same compound?
A: 94.7 ± 1.1

Q: `CS(=O)(=O)c1ccc(C2=C(c3ccccc3)C(=O)OC2)cc1` [Rofecoxib] was tested. Which cell viability (HCI01) did it give?
A: 127 ± 8.3

Q: What about the cell viability (HCI03) of the same compound?
A: 119

Q: What about the cell viability (HCI09) of the same compound?
A: 84.3 ± 18

Q: And the cell viability (HCI11)?
A: 99.7

Q: And the cell viability (HCI13)?
A: 141 ± 20

Q: And the cell viability (HCI16)?
A: 96.7

Q: And the cell viability (UCD52)?
A: 78.7 ± 10

Q: And the cell viability (WHIM2)?
A: 99 ± 6.9

Q: And the cell viability (WHIM30)?
A: 84.6 ± 5.8

Q: For `CS(=O)(=O)OCCCCOS(C)(=O)=O` [Busulfan], which cell viability (HCI01) is on record?
A: 99.951 ± 0.028

Q: And the cell viability (HCI03)?
A: 115

Q: And the cell viability (HCI09)?
A: 117 ± 7.2

Q: And the cell viability (HCI11)?
A: 105

Q: And the cell viability (HCI13)?
A: 109 ± 4.9

Q: What about the cell viability (HCI16) of the same compound?
A: 108

Q: And the cell viability (UCD52)?
A: 81.4 ± 3.8

Q: And the cell viability (WHIM2)?
A: 97.6 ± 4

Q: And the cell viability (WHIM30)?
A: 143 ± 10

Q: Which cell viability (HCI01) does the source give for `Nc1ccc(S(=O)(=O)Nc2ccccn2)cc1` [Sulfapyridine] here?
A: 111.2 ± 0.17

Q: What about the cell viability (HCI03) of the same compound?
A: 131

Q: What about the cell viability (HCI09) of the same compound?
A: 101 ± 2.1

Q: What about the cell viability (HCI11) of the same compound?
A: 92.6

Q: And the cell viability (HCI13)?
A: 138 ± 15

Q: What about the cell viability (HCI16) of the same compound?
A: 147

Q: And the cell viability (UCD52)?
A: 113 ± 19

Q: What about the cell viability (WHIM2) of the same compound?
A: 100 ± 0.64

Q: What about the cell viability (WHIM30) of the same compound?
A: 120 ± 12
